# From patent US20030175730, “Multivalent RNA aptamers and their expression in multicellular organisms” (published 2003)
# Target: B52 (SRp55) full length (Drosophila melanogaster, UniProt P26686 P26686:1-350)
# Assay: EMSA; almost a factor of three
# Settings: tags: baculovirus/Sf9 expressed, SR protein purification; label: 32P-UTP; ssRNA
# Method: All binding assays were performed in 20 μl volume in 1× binding buffer described above. A typical binding assay using labeled RNA contains about 20 finole of ³²P-labeled RNA probe and differing amounts (1-10 pmole) of B52 protein. A typical binding assay using the truncated versions of B52 contains 1 μl of the ³⁵S-labeled translation reaction mixture with 2 pmoles of unlabeled RNA transcript (the final concentration of RNAs in this reaction was 100 nM and concentration of the labeled B52 proteins was much lower). The reactions were allowed to equilibrate for 15-20 minutes at ambient temperature before being subjected to filter binding, gel shift, or UV crosslinking.
# To determine the sequence/structure requirements for binding by B52, deletion and substitution mutations, and antisense constructs of BBS were designed in light of the shared sequence motif and predicted secondary structures (FIG. 4). These short RNA transcripts were produced by in vitro transcription of synthetic templates, and their affinity to B52 was assayed by band shift.
# B52 (SRp55) full length, sequence (P26686 other isoform, or with tags, fused parts or gaps): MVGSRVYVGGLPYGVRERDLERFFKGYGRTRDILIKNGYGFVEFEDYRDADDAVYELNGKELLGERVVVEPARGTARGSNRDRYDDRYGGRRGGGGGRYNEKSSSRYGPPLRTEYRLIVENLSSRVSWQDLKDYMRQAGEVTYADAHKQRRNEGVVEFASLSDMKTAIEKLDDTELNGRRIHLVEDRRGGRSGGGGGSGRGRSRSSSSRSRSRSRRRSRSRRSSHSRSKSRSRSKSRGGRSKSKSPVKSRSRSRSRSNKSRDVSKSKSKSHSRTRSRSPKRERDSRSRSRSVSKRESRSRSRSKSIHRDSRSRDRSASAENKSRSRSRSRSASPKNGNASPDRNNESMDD
row,Sequence,binding signal
1,GGACGAUCAACCAGGCGACAGU,~3 fold lower affinity than BBS-II
